Assay outcomes deposited in PubChem by National Center for Advancing Translational Sciences (NCATS).
Six1-Eya2 blk = Six1/Eya2 interaction inhibition. AlphaScreen GST-Six1/His-Eya2 binding, biochemical; active compounds read low. activity change, % (test concentration not listed). 360,000 tested, 0.56% active. AID 651725; in the data active = activity change below about -65%; inconclusive = mostly about -30% to -63%
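Compounds are tested against tagged Six1 and Eya2 proteins bridged by glutathione donor and nickel acceptor beads; after a one-hour incubation at 37 °C without light, AlphaScreen emission is recorded.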
CtBP-E1A inh = inhibitors of CtBP/E1A interaction; AlphaScreen GST-E1A/His-CtBP binding, 1536-well; active compounds read low; activity change, % (no concentration beside the values); 340,000 tested, 0.49% active; in the data active = activity change below about -65%; inconclusive = mostly about -30% to -63%
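AlphaScreen with 125 nM GST-E1A and 125 nM His-CtBP (5X stocks) in Tris pH 8.0, 300 mM NaCl, BSA, Tween 20, TCEP. Compounds preincubated 2 h at 37 deg C, then glutathione donor/nickel acceptor beads added for 1 h at 37 deg C in dark.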
IL-1B inflam inh = inflammasome signaling inhibition, IL-1 beta readout; activity change, % at 57.5 µM; 360,000 tested, 4.7% active; THP-1 LPS/ATP IL-1B secretion, AlphaLISA, 16 h; active compounds read low; AID 743279; in the data active = activity change below about -50%; inconclusive = mostly about -30% to -49%
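Secreted IL-1B measured by AlphaLISA bead assay after 16 h compound exposure of THP-1 cells; compounds (final up to 57.5 uM) added 1 h before LPS (250 ng/mL) and ATP (1.25 mM) stimulation; lower signal means less secretion.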
TDP1 cell CPT = DT40-hTDP1 cell growth loss with CPT; 420,000 tested, 12% active; Potency, µM (series often up to 46.2 µM), usual class: inhibitors; chicken DT40 Tdp1-/-;hTDP1 cells + 20 nM CPT, ATP luminescence, 48 h; note: nearly all actives have a fitted effect of over 55% in size
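Chicken DT40 Tdp1-/- cells stably complemented with human TDP1 were seeded at 400 cells/well in medium containing 20 nM camptothecin, exposed to pin-transferred compounds, and grown at 37 °C for at least 48 hr. Viability was read as ATP luminescence.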
TDP1 block = blocks human tyrosyl-DNA phosphodiesterase 1. Q9NUW8. 350,000 tested, 0.28% active. AID 485290. Potency, µM (series often up to 130 µM), actives largely listed as inhibitors. recombinant TDP1, AlphaScreen DNA substrate cleavage; note: nearly all actives have a fitted effect of over 40% in size
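Compounds were preincubated with Tdp1 (1 nM final) for 15 min at room temperature before substrate (15 nM final) started a 5 min reaction; beads (10 ug/ml final) were then added for 10 min before AlphaScreen detection.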
TDP1 cell noCPT = qHTS for Inhibitors of human tyrosyl-DNA phosphodiesterase 1 (TDP1): qHTS in cells in absence of CPT | DT40 Tdp1-/- hTDP1 cells, no CPT, ATP luminescence, 48 h | Potency, µM (top dose mostly 46.2 µM), most hits filed as inhibitors | 420,000 tested, 15% active | AID 686978, 2013; note: nearly all actives have a fitted effect of over 55% in size
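Chicken DT40 Tdp1-/- cells stably complemented with human TDP1 were seeded at 400 cells/well with DMSO in place of 20 nM camptothecin. After compound pinning, cells grew at least 48 hr at 37 °C; viability read by CellTiter-Glo luminescence.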
Large screens that a line does not name were inactive. Only some compounds are listed: those with a hit (about 18% of all), similar ones and a draw of the others. Unless noted, calls come from the whole dose curve; as a rule, active = well fitted curve in the direction sought with a large enough effect; inconclusive = small, poorly fitted or top-dose-only effect, or another doubt; inactive = no such curve, though single readings can be large; an effect the other way counts as inactive or inconclusive.

CCC1CN(C(=O)N2CCC(C(=O)NCc3ccccc3OC)CC2)c2cc(C)ccc2O1 (stereo unspecified)	TDP1 cell CPT 16.4µM, TDP1 cell noCPT inconclusive
Cc1cccc(NC(=O)c2ccoc2C)n1	none
COc1ccc(NC(=S)NC(NC(=O)c2cccc(Cl)c2)C(Cl)(Cl)Cl)c([N+](=O)[O-])c1 (stereo unspecified)	IL-1B inflam inh -59.8, TDP1 cell CPT inconclusive, TDP1 cell noCPT inconclusive
Cc1ccc(Nc2sc(C(=O)c3ccc(F)cc3)c(N)c2S(=O)(=O)c2ccc(C)cc2)cc1	TDP1 cell CPT 18µM, TDP1 cell noCPT inconclusive (no result: Six1-Eya2 blk, CtBP-E1A inh, IL-1B inflam inh)
Cc1ccccc1COC(=O)c1nn(-c2ccccc2)nc1N	none
CC(=O)Nc1cc2c(cc1[N+](=O)[O-])-c1ccccc1C2=NO	TDP1 cell CPT inconclusive (no result: TDP1 block)
CCCCc1nnc(NC(=O)CCS(=O)(=O)Cc2ccccc2)s1	none
COC(=O)[C@@]12C[C@@H](CC(=O)N3CCCCC3)C(=O)N(Cc3ccco3)C1=CCC(C)(C)C2	TDP1 cell CPT 23.1µM, TDP1 cell noCPT inconclusive (no result: TDP1 block)
CCN1C[C@@H]2[C@@H]3C(=O)N(Cc4ccccc4)C(=O)[C@@H]3[C@](C)(C(=O)OC)N2C1=NC	none (no result: TDP1 block)
CC(=C/C(=O)O)/C=C/c1ccc(Cl)o1	TDP1 block 25µM
CC(/C=C/c1ccc(C)o1)=C\C(=O)O	TDP1 cell CPT 12µM, TDP1 cell noCPT 18µM
O=C(C[C@H]1C[C@H](C(=O)N2CCCCC2)[C@@]2(CCc3ccccc3)c3[nH]c4cc(-c5ccco5)ccc4c3CCN2C1=O)NCc1ccco1	IL-1B inflam inh -50.6, TDP1 cell CPT inconclusive, TDP1 cell noCPT inconclusive
O=C(Nc1cccc(-c2cccc(F)c2)c1)C1CCN(Cc2ccco2)CC1	TDP1 cell CPT inconclusive, TDP1 cell noCPT inconclusive
COc1ccc(OC)c(N/C(=N/c2nc(C)cc(C)n2)NC(C)=O)c1	TDP1 cell CPT inconclusive, TDP1 cell noCPT 7.3µM (no result: TDP1 block)
COc1ccc(OC)c(-c2cc(C(=O)NCCc3ccccc3)c3c(-c4ccc(C)cc4)[nH]nc3n2)c1	TDP1 cell CPT 23µM, TDP1 cell noCPT 13µM (no result: Six1-Eya2 blk, CtBP-E1A inh, IL-1B inflam inh)
O=C(NCC(c1cccnc1)N1CCc2ccccc21)c1ccccc1Br (stereo unspecified)	TDP1 cell CPT inconclusive, TDP1 cell noCPT inconclusive (no result: Six1-Eya2 blk, CtBP-E1A inh, IL-1B inflam inh)
Cn1nnnc1NCc1cccc(Cl)c1Cl	none
COC(=O)[C@@]12C[C@@H](CC(=O)NCC34CC5CC(CC(C5)C3)C4)C(=O)N(Cc3ccco3)C1=CCC(C)(C)C2	TDP1 cell CPT 16.4µM, TDP1 cell noCPT 14.6µM (no result: TDP1 block)
NS(=O)(=O)c1ccc(CCNCc2cc(Br)ccc2OCc2ccccc2)cc1	IL-1B inflam inh -54, TDP1 cell CPT 15µM, TDP1 cell noCPT 12µM
Cc1ccc(NS(=O)(=O)c2ccccc2)c([N+](=O)[O-])c1	none (no result: TDP1 block)
CCC(=O)NC(c1ccc(Cl)cc1Cl)c1ccc2cccnc2c1O (stereo unspecified)	Six1-Eya2 blk -80, CtBP-E1A inh inconclusive, IL-1B inflam inh -85, TDP1 cell CPT 5.2µM, TDP1 cell noCPT 5.2µM (no result: TDP1 block)
Cc1ccc(OCC(=O)Nc2cc(S(=O)(=O)N3CCCCC3)ccc2N2CCN(C)CC2)c(C)c1	Six1-Eya2 blk inconclusive, IL-1B inflam inh inconclusive, TDP1 cell CPT 15µM, TDP1 cell noCPT 9.2µM
CCOC(=O)C1=CN(Cc2cccc(F)c2)S(=O)(=O)N(CC)C1CCc1ccccc1 (stereo unspecified)	TDP1 cell CPT inconclusive, TDP1 cell noCPT inconclusive
Cc1cccc2nc(-c3ccccn3)c(Nc3ccccc3)n12	TDP1 cell CPT 4.11µM, TDP1 cell noCPT 4.11µM (no result: Six1-Eya2 blk, CtBP-E1A inh, IL-1B inflam inh)
COc1ccc(CCNC(=O)COC(=O)/C=C/c2cccc(F)c2)cc1	none
Cc1ccc(Nc2c(-c3ccccn3)nc3ccc(Br)cn23)cc1	TDP1 cell CPT 9.2µM, TDP1 cell noCPT 20.6µM (no result: Six1-Eya2 blk, CtBP-E1A inh, IL-1B inflam inh)
O=C(NCc1cccnc1)c1cc(-c2ccccc2)on1	TDP1 cell CPT inconclusive, TDP1 cell noCPT inconclusive
Cc1ccc(NC(=O)N(Cc2cccnc2)Cc2ccco2)cc1C	none
COc1ccc(-c2nc3c(C(=O)NCCN(C)C)cccc3c3ccccc23)cc1	IL-1B inflam inh -100, TDP1 cell CPT 1.3µM, TDP1 cell noCPT 4.1µM (no result: TDP1 block)
COCc1nnc(NC(=O)c2ccc(OC)cc2OC)s1	none
O=C(c1ccco1)N1CCN(Cc2ccccc2F)CC1	none (no result: TDP1 block)
